# From PubChem BioAssay (NCI)
# The panel holds about 79,000 compounds, 15% with a hit somewhere; the sample as a whole holds those more often. Values without a mark were called inactive. Calls of active or inactive are those of the source. Rule as the data show it: active = growth inhibition above about 70%; inactive = the rest.
# Assay: NCI Yeast Anticancer Drug Screen. Data for the mlh1 rad18 strain (AID 175)
# Conditions: S. cerevisiae mlh1 rad18 strain growth inhibition; at 50.0 µM (retest, dose inferred, filed as 5.0); stronger effect = higher value
# In short: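 Growth inhibition of the yeast strain was measured after compound exposure and expressed relative to vehicle-treated controls. The strain carries defined defects in DNA damage repair.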
row,SMILES,growth inhibition
1,Cc1ccccc1Sc1ccccc1[N+](=O)[O-],39%
2,Nc1nc(-c2ccc3c(c2)Sc2ccccc2O3)cs1,99% (active)
3,CC(C)(C)C1CCC2c3c([nH]c4ccccc34)C3C(=O)N(c4ccc(C(=O)O)cc4)C(=O)C3C2C1 (stereo not given),99% (active)
4,CCC[CH2][Sn]([CH2]CCC)([O]N(C)C(=O)c1ccc(Br)cc1)[O]N(C)C(=O)c1ccc(Br)cc1,98% (active)
5,COC(=O)c1ccc([N+](=O)[O-])o1,56%
6,O=C(OC1=C(Br)C(=O)c2ccccc2C1=O)c1ccccc1,98% (active)
7,O=C(O)C/C(=C\c1ccco1)C(=O)O,-7%
8,N#C/C(=C/c1ccc([N+](=O)[O-])o1)c1ccccc1,21%
9,CCN(CC)CCOc1ccc(C=C2c3ccccc3-c3ccccc32)cc1,99% (active)
10,Nc1ncnc(N2CCOCC2)c1N,-6%
11,Cc1cc(Cl)ccc1N1C(=O)C(=O)C(c2nc3ccccc3o2)C(=O)C1=O,96% (active)
12,Cc1nc2c(Cl)nc(Cl)nc2s1,97% (active)
13,CC1=NOC(=O)/C1=C/c1ccc(Cl)c(Cl)c1,45%
14,CN(CCC(=O)/C(=C\c1ccc(Cl)cc1)c1ccccc1)Cc1ccccc1,99% (active)
15,C(=N\N=C\c1ccc2c(c1)OCO2)/c1ccc2c(c1)OCO2,21%
16,Clc1ccc(CSc2ncnc3c2ncn3C2CCCCO2)cc1 (stereo not given),96% (active)
17,CC(=O)OC/C=C/CCCOC(C)=O,-5%
18,CCCCCCCCCCOC(=O)c1cccnc1,87% (active)
19,Cc1ccc2c(c1)C1(SCC(=O)N1c1ccc(Cl)cc1)C(=O)N2 (stereo not given),69%
20,Oc1ccc(C2CCc3ccccc32)cc1 (stereo not given),98% (active)

row,SMILES,growth inhibition
1,[O-][N+]1=C2CCC/C(=N/O)C2(O)C2CCCCC21N1CCOCC1 (stereo not given),26%
2,CCCCN(c1ccccc1)c1ncnc2c1ncn2C,89% (active)
3,Cc1cc(C)nc(/C=C/c2ccccc2)c1,18%
4,CCCCN(C)N=Nc1c(C(N)=O)n[nH]c1C(C)C,80% (active)
5,O=C1C(Cl)=C(Cl)C(=O)C2=C1CC(Cl)C(Cl)C2 (stereo not given),99% (active)
6,O=C1Oc2ccccc2C(=O)/C1=C/N1C(=O)/C(=C/c2ccc3c(c2)OCO3)SC1=S,77% (active)
7,O=C(/C=C/c1ccc(O)cc1)c1cc(Cl)ccc1O,96% (active)
8,CCCC(C(=O)OCCNC1CCCCC1)c1ccccc1 (stereo not given),18%
9,c1ccc2cc3c(cc2c1)Nc1c2ccccc2nc2cccc-3c12,71% (active)
10,CCCC1CCCC1(CC(=O)c1ccccc1)C(=O)O (stereo not given),72% (active)
11,COc1ccc(CCN2C(=O)C(=O)N(C3CCCCC3)C2=O)cc1OC,-8%
12,COC(C(=O)O)c1ccccc1 (stereo not given),0%
13,CCCCCCCCC(=O)NCCCNCCCNC(=O)CCCCCCCC,-11%
14,C[Si](C)(CCC(=O)O)O[Si](C)(C)CCC(=O)O,68%
15,Cc1c2cc[n+](C)cc2c(C)c2c1[nH]c1ccc(Cl)cc12,99% (active)
16,O=[N+]([O-])c1ccc(C2=Nn3c(nnc3-c3ccc(Cl)cc3)SC2)o1,91% (active)
17,CCCCCCCCCCN(CCCCCCCCCC)CC(O)c1cc(-c2ccccc2)nc2ccccc12 (stereo not given),57%
18,O=C(c1ccccc1)C(c1ccccc1)C1(O)C(=O)Nc2c(Cl)cc(Cl)cc21 (stereo not given),0%
19,COC(=S)S,6%
20,CC/C(=C(\CC)c1ccc(O)c(CN(CC)CC)c1)c1ccc(OC)cc1,99% (active)

# Same assay, conditions: S. cerevisiae mlh1 rad18 strain growth inhibition; at 50.0 µM; stronger effect = higher value
row,SMILES,growth inhibition
1,Cc1ccccc1Sc1ccccc1[N+](=O)[O-],74.5% (active)
2,Nc1nc(-c2ccc3c(c2)Sc2ccccc2O3)cs1,93.7% (active)
3,CC(C)(C)C1CCC2c3c([nH]c4ccccc34)C3C(=O)N(c4ccc(C(=O)O)cc4)C(=O)C3C2C1 (stereo not given),98.8% (active)
4,CCC[CH2][Sn]([CH2]CCC)([O]N(C)C(=O)c1ccc(Br)cc1)[O]N(C)C(=O)c1ccc(Br)cc1,90.5% (active)
5,COC(=O)c1ccc([N+](=O)[O-])o1,72.3% (active)
6,O=C(OC1=C(Br)C(=O)c2ccccc2C1=O)c1ccccc1,51.2%
7,O=C(O)C/C(=C\c1ccco1)C(=O)O,-16.4%
8,N#C/C(=C/c1ccc([N+](=O)[O-])o1)c1ccccc1,5.9%
9,CCN(CC)CCOc1ccc(C=C2c3ccccc3-c3ccccc32)cc1,98.9% (active)
10,Nc1ncnc(N2CCOCC2)c1N,83.5% (active)
11,Cc1cc(Cl)ccc1N1C(=O)C(=O)C(c2nc3ccccc3o2)C(=O)C1=O,87.8% (active)
12,Cc1nc2c(Cl)nc(Cl)nc2s1,98.2% (active)
13,CC1=NOC(=O)/C1=C/c1ccc(Cl)c(Cl)c1,43.1%
14,CN(CCC(=O)/C(=C\c1ccc(Cl)cc1)c1ccccc1)Cc1ccccc1,98.5% (active)
15,C(=N\N=C\c1ccc2c(c1)OCO2)/c1ccc2c(c1)OCO2,6.45%
16,Clc1ccc(CSc2ncnc3c2ncn3C2CCCCO2)cc1 (stereo not given),97% (active)
17,CC(=O)OC/C=C/CCCOC(C)=O,62.6%
18,CCCCCCCCCCOC(=O)c1cccnc1,80.5% (active)
19,Cc1ccc2c(c1)C1(SCC(=O)N1c1ccc(Cl)cc1)C(=O)N2 (stereo not given),67.9%
20,Oc1ccc(C2CCc3ccccc32)cc1 (stereo not given),99.4% (active)

row,SMILES,growth inhibition
1,[O-][N+]1=C2CCC/C(=N/O)C2(O)C2CCCCC21N1CCOCC1 (stereo not given),-3.2%
2,CCCCN(c1ccccc1)c1ncnc2c1ncn2C,89.9% (active)
3,Cc1cc(C)nc(/C=C/c2ccccc2)c1,97.8% (active)
4,CCCCN(C)N=Nc1c(C(N)=O)n[nH]c1C(C)C,57.6%
5,O=C1C(Cl)=C(Cl)C(=O)C2=C1CC(Cl)C(Cl)C2 (stereo not given),99.2% (active)
6,O=C1Oc2ccccc2C(=O)/C1=C/N1C(=O)/C(=C/c2ccc3c(c2)OCO3)SC1=S,44.3%
7,O=C(/C=C/c1ccc(O)cc1)c1cc(Cl)ccc1O,93.3% (active)
8,CCCC(C(=O)OCCNC1CCCCC1)c1ccccc1 (stereo not given),55.2%
9,c1ccc2cc3c(cc2c1)Nc1c2ccccc2nc2cccc-3c12,89.8% (active)
10,CCCC1CCCC1(CC(=O)c1ccccc1)C(=O)O (stereo not given),82.5% (active)
11,COc1ccc(CCN2C(=O)C(=O)N(C3CCCCC3)C2=O)cc1OC,38.4%
12,COC(C(=O)O)c1ccccc1 (stereo not given),79.5% (active)
13,CCCCCCCCC(=O)NCCCNCCCNC(=O)CCCCCCCC,89.3% (active)
14,C[Si](C)(CCC(=O)O)O[Si](C)(C)CCC(=O)O,99.2% (active)
15,Cc1c2cc[n+](C)cc2c(C)c2c1[nH]c1ccc(Cl)cc12,91% (active)
16,O=[N+]([O-])c1ccc(C2=Nn3c(nnc3-c3ccc(Cl)cc3)SC2)o1,79.3% (active)
17,CCCCCCCCCCN(CCCCCCCCCC)CC(O)c1cc(-c2ccccc2)nc2ccccc12 (stereo not given),55%
18,O=C(c1ccccc1)C(c1ccccc1)C1(O)C(=O)Nc2c(Cl)cc(Cl)cc21 (stereo not given),92.2% (active)
19,COC(=S)S,-24.7%
20,CC/C(=C(\CC)c1ccc(O)c(CN(CC)CC)c1)c1ccc(OC)cc1,99.5% (active)
